Records with an inconclusive call do not appear. A number with no mark means an inactive call. Active and inactive are the calls of the source. The call rests on the fitted dose curve; in most records, active means well fitted inhibition curve with a large enough effect; inconclusive means small, poorly fitted or top-dose-only effect; inactive means flat fitted curve, though single readings scatter.
Experiments:
[1] = system: CRL-7250; assay: Cytotoxic Profiling of Annotated Libraries Using Quantitative High-Throughput Screening (AID 1296008); details: Five cell lines viability, CellTiter-Glo ATP luminescence, 48-72 h; max response: active compounds read low; further: potency means the concentration at half of the fitted maximal effect; on max response: on the % scale 0 is the no-effect control and ±100 the full control effect
Procedure, shortened: (§1)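 Cytotoxicity was measured as CellTiter-Glo ATP luminescence, read after 10 min at room temperature. Compound treatment of the cells lasted 48 or 72 hr at 37 degrees Celsius in a qHTS format.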

[2] = system: HaCat; assay: as above; details: Five cell lines viability, CellTiter-Glo ATP luminescence, 48-72 h; max response: active compounds read low
Procedure, shortened: as §1

[3] = system: KB-3-1; assay: as above; details: Five cell lines viability, CellTiter-Glo ATP luminescence, 48-72 h; max response: active compounds read low
Procedure, shortened: as §1

[4] = system: NIH3T3; assay: as above; details: Five cell lines viability, CellTiter-Glo ATP luminescence, 48-72 h; max response: active compounds read low
Procedure, shortened: as §1

[5] = system: HACAT; assay: qHTS assay to identify novel small-molecules to repurpose for Merkel cell carcinoma treatment (AID 1296009); details: MCC and control cell lines, CellTiter-Glo viability, 72 h; at 44.8 µM (top of the series) unless noted
Procedure, shortened: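 72 hr, 37 degree celsius; NPC 8-pt / MIPE 11-pt dose response; compound pinned in DMSO; CellTiter-Glo, 10 min RT, luminescence; normalized to no-cell and DMSO controls.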
Further: nearly all actives have a fitted effect of over 60% in size.

**Q.** `CCC(C)/C=C(C)/C=C/C1=CC2=CC(=O)C3(C)OC(C)(O)C(C(=O)OC)C3C2=CO1` (centres undefined) was tested. Which max response [1] did it give?
**A.** Its max response is 2.86%.

**Q.** What about the max response [2] of the same compound?
**A.** The max response was 4.73%.

**Q.** And the max response [3]?
**A.** Its max response is 0.0483%.

**Q.** And the max response [4]?
**A.** The max response was -9.14%.

**Q.** With `Fc1ccc2c(CCNCc3cccc(OCC(F)(F)C(F)F)c3)c[nH]c2c1` as the compound, how does the max response [1] read?
**A.** Its max response is 4.88%.

**Q.** What about the outcome [2] of the same compound?
**A.** Its outcome is “inactive”.

**Q.** And the max response [3]?
**A.** The max response was 7.73%.

**Q.** What about the outcome [4] of the same compound?
**A.** The outcome was “inactive”.

**Q.** And the outcome [5]?
**A.** Its outcome is “inactive”.

**Q.** For `C=C1C(=O)OC2CC(C)C(CCC(C)O)=CCC12` (centres undefined), which max response [1] is on record?
**A.** Its max response is -9.97%.

**Q.** What about the outcome [2] of the same compound?
**A.** The outcome was “inactive”.

**Q.** And the outcome [3]?
**A.** The outcome was “inactive”.

**Q.** And the max response [4]?
**A.** The max response was -1.15%.

**Q.** What about the outcome [5] of the same compound?
**A.** The outcome was “inactive”.

**Q.** What does the source list for `C=C1C(OC2OC(CO)C(O)C(O)C2O)CC2C(C)(C)C(O)CCC2(C)C1CC/C(C)=C\COC(=O)CC(=O)O` (centres undefined)?
**A.** max response [1]: -0.672%; outcome [2]: inactive; outcome [3]: inactive; max response [4]: 3.9%; outcome [5]: inactive [at 17.4 µM]

**Q.** For `C1=Cc2ccccc2C(=C2CCN(CCCCc3nn[nH]n3)CC2)c2ccccc21`, which outcome [1] is on record?
**A.** Its outcome is “inactive”.

**Q.** What about the outcome [2] of the same compound?
**A.** Its outcome is “inactive”.

**Q.** And the max response [3]?
**A.** The max response was -8.87%.

**Q.** What about the outcome [4] of the same compound?
**A.** Its outcome is “inactive”.

**Q.** And the outcome [5]?
**A.** Its outcome is “inactive”.

**Q.** How did the max response [1] turn out when `C=C(C)C1CCC2(C(=O)O)CCC3(C)C(CCC4C5(C)C(C=O)C(O)C(C)(C)C5CCC43C)C12` (centres undefined) was run?
**A.** The max response was -7.47%.

**Q.** What about the outcome [2] of the same compound?
**A.** The outcome was “inactive”.

**Q.** What about the outcome [3] of the same compound?
**A.** The outcome was “inactive”.

**Q.** And the max response [4]?
**A.** Its max response is 0.383%.

**Q.** What about the outcome [5] of the same compound?
**A.** The outcome was “inactive [at 17.4 µM]”.

**Q.** For `COc1c(CCC(=O)O)cccc1O[C@@H]1O[C@H](CO)[C@@H](O)[C@H](O)[C@H]1O`, which outcome [1] is on record?
**A.** Its outcome is “inactive”.

**Q.** What about the outcome [2] of the same compound?
**A.** The outcome was “inactive”.

**Q.** And the max response [3]?
**A.** Its max response is 0.734%.

**Q.** What about the max response [4] of the same compound?
**A.** Its max response is 0.319%.

**Q.** What about the outcome [5] of the same compound?
**A.** Its outcome is “inactive”.

**Q.** Which results are given for `CC(=O)O[C@H]1[C@@]2(O)C[C@H](C)[C@H](OC(=O)c3ccccc3)[C@@H]2[C@@H](OC(=O)CO)[C@]2(OC(C)=O)C[C@H]3C(=O)C(C)(C)C[C@@H]3[C@@]1(C)[C@H]2OC(C)=O`?
**A.** max response [1]: -5.8%; outcome [2]: inactive; max response [3]: -0.153%; max response [4]: 1.84%; outcome [5]: inactive [at 17.4 µM]

**Q.** With `O=C(O)C1=CO[C@@H](O[C@@H]2O[C@H](CO)[C@@H](O)[C@H](O)[C@H]2O)[C@@H]2C(CO)=CC[C@H]12` as the compound, how does the max response [1] read?
**A.** Its max response is -1.39%.

**Q.** And the outcome [2]?
**A.** The outcome was “inactive”.

**Q.** And the max response [3]?
**A.** Its max response is 6.01%.

**Q.** What about the max response [4] of the same compound?
**A.** Its max response is -3.54%.

**Q.** And the outcome [5]?
**A.** Its outcome is “inactive”.

**Q.** With `C=C1C(=O)O[C@@H]2/C=C(\CO)CC/C=C(\CO)[C@H](OC(C)=O)C(OC(=O)C(C)CC)C12` (some centres undefined) as the compound, how does the max response [1] read?
**A.** The max response was -5.38%.

**Q.** What about the outcome [2] of the same compound?
**A.** The outcome was “inactive”.

**Q.** What about the outcome [3] of the same compound?
**A.** Its outcome is “inactive”.

**Q.** What about the max response [4] of the same compound?
**A.** Its max response is -1.91%.

**Q.** And the outcome [5]?
**A.** Its outcome is “inactive [at 17.4 µM]”.

**Q.** With `COc1cc(C2OC(c3ccc(OC)c(OC)c3)C(C)C2C)ccc1O` (centres undefined) as the compound, how does the max response [1] read?
**A.** Its max response is -1.49%.

**Q.** What about the outcome [2] of the same compound?
**A.** Its outcome is “inactive”.

**Q.** And the max response [3]?
**A.** Its max response is -5.2%.

**Q.** And the max response [4]?
**A.** The max response was -6.22%.

**Q.** What about the outcome [5] of the same compound?
**A.** Its outcome is “inactive”.

**Q.** Which results are given for `Cc1cc(OCCCS(C)(=O)=O)cc(C)c1-c1cccc(COc2ccc(C3=CC(=O)NS3=O)cc2)c1` (centres undefined)?
**A.** max response [1]: 3.79%; outcome [2]: inactive; max response [3]: 3.57%; max response [4]: -0.311%; outcome [5]: inactive

**Q.** Which results are given for `C/C=C(\C)C(=O)OC1C=C(C)CC(OC(=O)c2ccc(O)cc2)C2C1(C)CCC2(O)C(C)C` (centres undefined)?
**A.** max response [1]: 1.09%; outcome [2]: inactive; max response [3]: 5.76%; outcome [4]: inactive; outcome [5]: inactive [at 17.4 µM]

**Q.** How did the max response [1] turn out when `CCCC(=O)C1(c2ccccc2)CCN(C(=O)[C@@H](Cc2ccc(OC)cc2)NC(=O)[C@@H](N)Cc2cncn2C)CC1` was run?
**A.** The max response was 3.05%.

**Q.** And the outcome [2]?
**A.** The outcome was “inactive”.

**Q.** And the max response [3]?
**A.** The max response was -9.44%.

**Q.** And the max response [4]?
**A.** Its max response is -0.497%.

**Q.** What about the outcome [5] of the same compound?
**A.** The outcome was “inactive”.

**Q.** Which max response [1] does the source give for `CC[C@H](C)/C=C(C)/C=C/C1=CC2=CC(=O)[C@]3(C)OC(=O)[C@@H](C(C)=O)[C@@H]3C2=CO1` here?
**A.** The max response was -1.79%.

**Q.** And the outcome [2]?
**A.** Its outcome is “inactive”.

**Q.** What about the max response [3] of the same compound?
**A.** Its max response is 4.01%.

**Q.** And the max response [4]?
**A.** The max response was -1.49%.

**Q.** And the outcome [5]?
**A.** The outcome was “inactive”.

**Q.** For `CC(C)(C)c1ccc2c(c1)CC[C@H]2NC(=O)Nc1cccc2[nH]ncc12`, which max response [1] is on record?
**A.** The max response was -3.64%.

**Q.** What about the outcome [2] of the same compound?
**A.** Its outcome is “inactive”.

**Q.** And the max response [3]?
**A.** Its max response is -1.56%.

**Q.** What about the outcome [4] of the same compound?
**A.** Its outcome is “inactive”.

**Q.** What about the outcome [5] of the same compound?
**A.** The outcome was “inactive”.

**Q.** For `COC1C=C(C)C(O)(CO)C2(C)CCCC(C)(C)C12` (centres undefined), which outcome [1] is on record?
**A.** Its outcome is “inactive”.

**Q.** And the outcome [2]?
**A.** Its outcome is “inactive”.

**Q.** What about the max response [3] of the same compound?
**A.** Its max response is 2.43%.

**Q.** And the max response [4]?
**A.** The max response was -0.263%.

**Q.** And the outcome [5]?
**A.** The outcome was “inactive”.

**Q.** With `O=C(NCCCNc1nc(Nc2cccc(CN3CCOCC3)c2)ncc1C1CC1)C1CCC1` as the compound, how does the Potency [1] read?
**A.** Its Potency is 5.8 µM (active).

**Q.** And the outcome [2]?
**A.** The outcome was “inactive”.

**Q.** And the Potency [3]?
**A.** The Potency was 20.6 µM (active).

**Q.** What about the Potency [4] of the same compound?
**A.** The Potency was 4.61 µM (active).

**Q.** What about the outcome [5] of the same compound?
**A.** The outcome was “inactive”.

**Q.** Which results are given for `CC(C)(C)Sc1c(CC(C)(C)C(=O)O)n(Cc2ccc(Cl)cc2)c2ccc(OCc3ccc4ccccc4n3)cc12`?
**A.** max response [1]: -0.604%; outcome [2]: inactive; outcome [3]: inactive; max response [4]: 1.54%; outcome [5]: inactive

**Q.** How did the max response [1] turn out when `COc1cc(F)c(C(C)C)cc1-c1ccc(C(F)(F)F)cc1CN1C(=O)OC(c2cc(C(F)(F)F)cc(C(F)(F)F)c2)C1C` (centres undefined) was run?
**A.** The max response was 3.77%.

**Q.** What about the outcome [2] of the same compound?
**A.** The outcome was “inactive”.

**Q.** And the outcome [3]?
**A.** The outcome was “inactive”.

**Q.** What about the outcome [4] of the same compound?
**A.** The outcome was “inactive”.

**Q.** What about the outcome [5] of the same compound?
**A.** The outcome was “inactive”.

**Q.** Which results are given for `CNCCN1CCC(c2cc(CN(C)C(=O)c3cccc(Oc4ccccc4)c3)ccn2)CC1`?
**A.** max response [1]: 1.09%; outcome [2]: inactive; max response [3]: 8.17%; max response [4]: 1.12%; outcome [5]: inactive [at 17.4 µM]
